# Compounds with a hit are over-represented: about 4.1% of the library has one in this group of screens.
# ssDAF12 agonist: S. stercoralis DAF-12 nuclear receptor activators, primary screen, cell-based, luminescence, HEK293, GRIP1 co-expression, lit1-tk-luc; HEK293 ssDAF-12/GRIP1 lit1-tk-luc reporter; % of 3 µM dafachronic acid response; activation, % at 6.8 µM; 370,000 compounds, 1% hits; AID 652126, 2013;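 active = activation above the mean over all tested compounds plus 3 SD, cut at about 0.9% in these data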;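 note: 0% = DMSO-only wells and 100% = 3 µM delta7-dafachronic acid wells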
# DAX1 inh-1: DAX1 (NR0B1) inhibitors, primary screen, cell-based, HEK293, Gal4-DAX1, luciferase luminescence | Nuclear receptor subfamily 0 group B member 1 (Homo sapiens), P51843 | HEK293 Gal4-DAX1 luciferase reporter | inhibition, % at 6.75 µM | 340,000 compounds, 0.99% hits | AID 504766, 2011;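 active = inhibition above the mean over all tested compounds plus 3 SD, cut at about 4.2% in these data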;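 note: 0% = DAX1-transfected cells with DMSO and 100% = empty-vector control cells with DMSO; inhibition shows as a rise in luminescence from relieved DAX1 repression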
# Target sequence (P51843 207-470 limits assumed): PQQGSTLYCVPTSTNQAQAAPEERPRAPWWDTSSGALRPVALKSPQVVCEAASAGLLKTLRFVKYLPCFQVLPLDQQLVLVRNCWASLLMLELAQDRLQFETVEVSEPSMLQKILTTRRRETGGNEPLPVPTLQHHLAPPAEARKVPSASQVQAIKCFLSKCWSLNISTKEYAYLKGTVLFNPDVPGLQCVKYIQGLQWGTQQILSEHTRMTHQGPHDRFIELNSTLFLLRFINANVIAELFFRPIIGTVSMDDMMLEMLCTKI
# DAX1 inh-2: DAX1 (NR0B1) inhibitors on StAR promoter, primary screen, cell-based, luminescence, SF-1 (NR5A1), full-length DAX-1; HEK293T StAR-luciferase reporter, SF-1/DAX-1 repression relief; inhibition, % at 6.8 µM; 370,000 compounds, 1.1% hits; AID 652010, 2013;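 active = inhibition above the mean over all tested compounds plus 3 SD, cut at about 3.6% in these data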;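 note: 0% = DAX-1 cells with DMSO and 100% = cells lacking DAX-1 with DMSO; higher inhibition means more luminescence from relief of DAX-1 repression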
# PolyA inh: polyadenylation inhibitors in yeast reporter cells, primary screen, luminescence, S. cerevisiae; S. cerevisiae SKY197-pL101 polyadenylation reporter, beta-gal luminescence; efflux-impaired pdr1/pdr3 knockout yeast; score 100 = 6 SD above DMSO; AID 1875, 2009; activity score, % at 12 µM; 300,000 compounds, 0.02% hits;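 active = lowest replicate activity score at least 50, where 100 means six control SD above control mean; inconclusive = lowest score under 50 but half or more replicates reach 50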;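 note: yeast exposed to compound for 9 h at 30 °C; higher score means more reporter readthrough which indicates perturbed polyadenylation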
# hgDAF12 agonist: H. glycines DAF-12 receptor agonists, primary screen, cell-based, luminescence, HEK293, GAL4 fusion, UAS-luciferase. activation, % at 6.8 µM. HEK293 GAL4-hgDAF12 UAS-luciferase reporter, agonist luminescence; normalized to butyrate control. AID 687014, 2013. 370,000 compounds, 1.8% hits;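 active = activation above a cutoff set at the mean of all screened compounds plus 3 SD, cut at about 10% in these data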;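 note: 0% = DMSO wells and 100% = sodium butyrate wells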
# hcDAF-12 act: H. contortus DAF-12 nuclear receptor activators, primary screen, cell-based, luminescence, HEK293, lit1-tk-luc reporter. activation, % at 6.8 µM. AID 652067, 2013. 370,000 compounds, 1.4% hits. HEK293 hcDAF-12 lit1-tk-luc reporter; 0% DMSO, 100% Δ7-dafachronic acid;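 active = activation above the mean of all tested compounds plus 3 SD, cut at about 5.5% in these data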;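 note: 100% = response to 3 µM Δ7-dafachronic acid high control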
# Starred values were filed as active, the others as inactive; ? = inconclusive; · = no result given.
SMILES,ssDAF12 agonist,DAX1 inh-1,DAX1 inh-2,PolyA inh,hgDAF12 agonist,hcDAF-12 act
Cc1occc1C(=O)NNC(=O)Nc1ccc(F)cc1F,-1,-1,0,13,1,0
COc1ccc(-c2nc3nc(C)cc(C)n3n2)cc1,0,1,1,-14,3,5.7*
COc1ccc(NS(=O)(=O)c2cccc(C(=O)NCC(c3ccc(OC)cc3)N3CCCC3)c2)cc1 (stereo not drawn),-1,1,4.2*,-14,4,0
O=C(NCCNC(=O)c1ccc([N+](=O)[O-])cc1)c1ccncc1,-1,1,0,-15,-3,0
O=C(NC(CC(=O)N1CCN(c2ccccc2)CC1)c1ccccc1)c1ccccc1 (stereo not drawn),-2,2,-1,·,-2,-2
O=C(Nc1ccc2nsnc2c1)NC1CCCCC1,0,3,2,0,12*,3
N#C/C(=C(/O)CSc1ncn[nH]1)c1nc2ccccc2[nH]1,0,0,1,20,0,6.5*
CCCC1CCC(=NNS(=O)(=O)c2ccc(C)c([N+](=O)[O-])c2)CC1 (stereo not drawn),-1,0,0,-4,2,-1
O=C(Nc1cccc([N+](=O)[O-])c1)OCc1ccc2c(c1)OCO2,-1,·,-1,·,1,-1
C/C(=N/O)c1no[n+]([O-])c1/C(C)=N\O,-1,7.2*,0,6,0,-1
O=C(NC(=S)Nc1cccnc1)c1cc2ccccc2o1,0,1,2,-3,11*,2
CC1CC(C)CN(CCCNC(=O)c2ccc3nc(N4CCCCC4)sc3c2)C1 (stereo not drawn),-1,0,2,25,3,4
CC(C)c1ccc(/C=C/C2=NNC(=O)CC2)cc1,-1,2,2,-14,11*,0
COC(=O)[C@]12C[C@H](CC(=O)N3CCSCC3)C(=O)N(Cc3ccc(Cl)cc3Cl)C1=C[C@H](C(C)(C)C)O[C@@H]2C,-1,·,-1,·,1,-3
COc1ccc(C(=O)/C=C/Nc2ccc(S(=O)(=O)Nc3onc(C)c3C)cc2)cc1,1.2*,1,3.9*,6,11*,4
CN(C)CC1CCCCC1OC(=O)c1ccc(S(=O)(=O)N(C)c2ccccc2)cc1 (stereo not drawn),-2,0,0,-7,0,-1
O=C(c1ccncc1)N1CC[C@H]2[C@H](CCCN2Cc2ccccc2)C1,-1,·,1,·,2,-2
O=C(NC1CCN(Cc2ccccc2)CC1)C1CCN(c2nnc(-n3cccc3)s2)CC1,-1,-3,-2,?,-2,0
CCCS(=O)(=O)N1CCN(C2CCC(C)CC2)CC1 (stereo not drawn),-2,5.7*,-1,-4,-2,-1
Cn1cc(CC(=O)NCc2ccc(F)cc2)c2ccccc21,-1,-1,1,-5,-1,-2
c1ccc(COc2cccc(-c3cc4nc(NCCc5ccncc5)ccn4n3)c2)cc1,-2,·,-3,·,-3,-2
O=S1(=O)c2c(cccc2N2CC[C@H](O)C2)O[C@H]2CCN1C2,-1,·,-1,·,0,0
Cc1cccc(N=C2NC(=O)/C(=C\c3cccs3)S2)c1,-2,0,0,7,-1,-1
CNC(=S)N/N=C/c1ccc(N(C)C)cc1,0,3,1,-22,11*,3
C=CCN=C1S/C(=C\c2ccc(N(C)C)cc2)C(=O)N1CC=C,-1,4.7*,1,-7,3,-1
SMILES,ssDAF12 agonist,DAX1 inh-1,DAX1 inh-2,PolyA inh,hgDAF12 agonist,hcDAF-12 act
Nc1[nH]c(C(=O)c2ccc(Cl)cc2)c(-c2ccc(Br)cc2)c1C(=O)c1c[nH]c2ccc(F)cc12,-1,·,1,·,3,1
CCOc1ccc2nc(NC(=S)NCc3ccccc3)sc2c1,-1,0,0,-13,0,0
COc1ccc2nc(SCC(=O)N3CCNC3=O)[nH]c2c1,-1,2,3,6,11*,2
Cc1cc(-c2ccc(F)cc2)n2ncc(-c3ccccc3)c2n1,-1,·,-2,·,-9,-3
Cc1ccc2c(c1)N(CC(=O)NCCCN1C(C)CCCC1C)C(=O)c1cccnc1O2 (stereo not drawn),-1,4.8*,0,-15,-2,0
CC1(C)CNC(=O)c2sc(N3CCCCC3)nc2C1,0,5.6*,0,20,1,0
C/C=C/c1ccc(OCC(=O)Nc2ccc(C(N)=O)cc2)c(OC)c1,1.1*,1,0,9,1,1
CCN1CCN(C(=O)c2cc3c(=O)n(C)c4ccccc4c3n2C)CC1,-1,5.8*,2,10,-1,2
C/C(=C\C(=O)C(F)(F)F)Nc1ccc(C(F)(F)F)cc1,-1,1,1,-5,3,-1
O=C(Nc1cccc(Cl)c1)c1ccccc1NC(=O)C1CCCCC1C(=O)O (stereo not drawn),0,1,0,10,11*,2
O=S(=O)(c1ccccc1F)n1c(CN2CCOCC2)nc2ccccc21,0,·,0,·,2,0
O=C(Cc1c[nH]c2ccccc12)Nc1ccc(Nc2cccnc2)c(Br)c1,-1,·,-2,·,0,0
CCC(=O)Nc1ccc(Cl)cc1C(=O)c1ccc[nH]1,-1,·,·,·,5,3
O=C(O)/C=C/c1cccc2c1OCCO2,-2,7.2*,0,-5,0,-2
COc1ccc(CN2C[C@H](COCc3ccccc3)Oc3cccc(Oc4ccc(C(C)C)cc4)c3S2(=O)=O)cc1,-1,·,0,·,3,-1
C/C(=N/NC(=O)c1ccncc1)c1ccc(NC(=O)c2ccccc2)cc1,-1,-1,0,-1,1,-1

# Screens deposited in PubChem by several laboratories.
